PubChem BioAssay AID1159580 (chemical genetic matrix, 2015)
Out of some 5,500 compounds screened, about 2,000 (36%) were called active. Another 18% or so got no clear call; they are omitted. No stated cut-off is given here; in the data, active means normalized growth mostly below about 0.91 (no sharp cut-off); inconclusive means no clear call, values can overlap the other calls; inactive means mostly above about 0.92. The list shows a part of the results.

Assay: chemical genetic growth profiling, strain panel (AID 1159580);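 further: tested at 20 µM; growth read once vehicle control cultures reached saturation at 30 °C; 1 = growth at the plate median or of vehicle wells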
Settings: S. cerevisiae deletion strains, growth OD
[1] = locus YDL101C, strain DUN1, stronger effect = lower value
[2] = locus YHR030C, strain SLT2, stronger effect = lower value

Measured: normalized growth

Cc1onc(-c2ccc(Cl)cc2)c1-c1ccnn1C(=O)NC(C)C
active: locus YGR078C, strain PAC10, stronger effect = lower value 0.92 | locus YHR087W, strain rtc3, stronger effect = lower value 0.906 | locus YJR075W, strain HOC1, stronger effect = lower value 0.73 | locus YKL190W, strain CNB1, stronger effect = lower value 0.906 | locus YLR058C, strain SHM2 (second series), stronger effect = lower value 0.92 | locus YLR085C, strain ARP6, stronger effect = lower value 0.591 | locus YMR219W, strain ESC1, stronger effect = lower value 0.933 | locus YNL298W, strain CLA4 (second series), stronger effect = lower value 0.836 | locus YNL322C, strain KRE1, stronger effect = lower value 0.921 | locus YNR030W, strain Alg12, stronger effect = lower value 0.804 | locus YPL241C, strain CIN2, stronger effect = lower value 0.789
inactive: locus YAL013W, strain DEP1, stronger effect = lower value 0.966 | locus YBR229C, strain ROT2, stronger effect = lower value 0.932 | locus YCL061C, strain MRC1, stronger effect = lower value 0.963 | [1] 0.974 | locus YDR150W, strain NUM1, stronger effect = lower value 0.96 | locus YEL061C, strain CIN8, stronger effect = lower value 0.94 | [2] 0.918 | locus YJR043C, strain POL32, stronger effect = lower value 0.949 | locus YLR039C, strain RIC1, stronger effect = lower value 0.989 | locus YLR262C, strain YPT6, stronger effect = lower value 1.02 | locus YML094W, strain GIM5, stronger effect = lower value 0.964 | locus YMR263W, strain SAP30, stronger effect = lower value 0.951 | locus YNL153C, strain GIM3, stronger effect = lower value 0.964 | locus YPL055C, strain LGE1, stronger effect = lower value 0.835 | locus YPR135W, strain CTF4, stronger effect = lower value 0.71

Cc1cc(Cl)ccc1NNC(=O)c1sccc1Cl
inactive: locus YAR019C, strain CDC15, stronger effect = lower value 0.892 | locus YBL105C, strain PKC1, stronger effect = lower value 0.912 | locus YBR135W, strain CKS1, stronger effect = lower value 0.908 | locus YBR136W, strain MEC1, stronger effect = lower value 0.9 | locus YBR160W, strain CDC28, stronger effect = lower value 0.913 | locus YDL017W, strain CDC7, stronger effect = lower value 0.915 | locus YDL028C, strain MPS1, stronger effect = lower value 0.912 | locus YDL108W, strain KIN28, stronger effect = lower value 0.907 | locus YDL132W, strain cdc53, stronger effect = lower value 0.928 | locus YDL214C, strain PRR2, stronger effect = lower value 0.869 | locus YDR054C, strain cdc34, stronger effect = lower value 0.882 | locus YDR477W, strain SNF1, stronger effect = lower value 0.861 | locus YER123W, strain YCK3, stronger effect = lower value 0.787 | locus YER133W, strain GLC7, stronger effect = lower value 0.794 | locus YFL009W, strain cdc4, stronger effect = lower value 0.893 | locus YFL029C, strain CAK1, stronger effect = lower value 0.883 | locus YFR003C, strain YPI1, stronger effect = lower value 0.911 | locus YFR019W, strain FAB1, stronger effect = lower value 0.907 | locus YFR028C, strain CDC14, stronger effect = lower value 0.894 | locus YGR040W, strain KSS1, stronger effect = lower value 0.861 | locus YGR052W, strain FMP48, stronger effect = lower value 0.861 | locus YGR092W, strain DBF2, stronger effect = lower value 0.7 | locus YHR079C, strain IRE1, stronger effect = lower value 0.859 | locus YHR082C, strain KSP1, stronger effect = lower value 0.884 | locus YHR205W, strain SCH9, stronger effect = lower value 0.878 | locus YIL147C, strain SLN1, stronger effect = lower value 0.913 | locus YJL128C, strain PBS2, stronger effect = lower value 0.89 | locus YJL157C, strain FAR1, stronger effect = lower value 0.864 | locus YJR066W, strain TOR1 (second series), stronger effect = lower value 0.874 | locus YJR066W, strain TOR1, stronger effect = lower value 0.835 | locus YKL048C, strain ELM1, stronger effect = lower value 0.872 | locus YKL067W, strain YNK1, stronger effect = lower value 0.861 | locus YKL101W, strain HSL1, stronger effect = lower value 0.917 | locus YKL193C, strain SDS22, stronger effect = lower value 0.893 | locus YKL203C, strain TOR2, stronger effect = lower value 0.912 | locus YLR133W, strain CKI1, stronger effect = lower value 0.878 | locus YLR403W, strain SFP1, stronger effect = lower value 0.831 | locus YML070W, strain DAK1, stronger effect = lower value 0.836 | locus YMR001C, strain CDC5, stronger effect = lower value 0.894 | locus YMR205C, strain PFK2 (second series), stronger effect = lower value 0.844 | locus YMR277W, strain FCP1, stronger effect = lower value 0.905 | locus YNL020C, strain ARK1, stronger effect = lower value 0.885 | locus YNL183C, strain NPR1, stronger effect = lower value 0.858 | locus YNL207W, strain RIO2, stronger effect = lower value 0.9 | locus YNL222W, strain SSU72, stronger effect = lower value 0.896 | locus YNL307C, strain MCK1 (second series), stronger effect = lower value 0.811 | locus YOL078W, strain AVO1, stronger effect = lower value 0.888 | locus YOL136C, strain PFK27, stronger effect = lower value 0.84 | locus YOR061W, strain CKA2, stronger effect = lower value 0.876 | locus YOR119C, strain RIO1, stronger effect = lower value 0.91 | locus YOR231W, strain MKK1, stronger effect = lower value 0.823 | locus YOR329C, strain SCD5, stronger effect = lower value 0.909 | locus YPL031C, strain PHO85, stronger effect = lower value 0.861 | locus YPL153C, strain RAD53, stronger effect = lower value 0.803 | locus YPL204W, strain HRR25, stronger effect = lower value 0.822 | locus YPR025C, strain CCL1, stronger effect = lower value 0.902 | locus YPR106W, strain ISR1, stronger effect = lower value 0.903 | locus YPR111W, strain DBF20, stronger effect = lower value 0.882 | strain NNK1, stronger effect = lower value 0.897
active: [1] 0.907 | locus YDR052C, strain DBF4, stronger effect = lower value 0.898 | locus YDR226W, strain ADK1, stronger effect = lower value 0.894 | [2] 0.152 | locus YJL095W, strain BCK1, stronger effect = lower value 0.194 | locus YJR016C, strain ILV3, stronger effect = lower value 0.898 | locus YLR113W, strain HOG1, stronger effect = lower value 0.779 | locus YNL006W, strain LST8, stronger effect = lower value 0.898 | locus YNL161W, strain CBK1, stronger effect = lower value 0.89 | locus YPL209C, strain IPL1, stronger effect = lower value 0.899 | locus YPL256C, strain CLN2, stronger effect = lower value 0.803 | strain TSCII, stronger effect = lower value 0.878
